We go through 24 molecules from PubChem BioAssay (NCATS).

Structures are written as SMILES. Values joined by “and” are separate entries in the source; they are usually repeats but may differ in a detail not shown here. Equal entries are not always repeated. A number with no mark means an inactive call. Results filed as inconclusive are left out. Active and inactive are the calls of the source. Unless noted, calls come from the whole dose curve; as a rule, active = well fitted curve in the direction sought with a large enough effect; inconclusive = small, poorly fitted or top-dose-only effect, or another doubt; inactive = no such curve, though single readings can be large; an effect the other way counts as inactive or inconclusive.

Assay [1] has as its target Thyrotropin receptor (Homo sapiens) (UniProt P16473). Put plainly: qHTS Assay for Antagonists of the Thyroid Stimulating Hormone Receptor (AID 488980). Note: series mostly up to about 58 µM; 0% is about no effect. The gist of the method: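 TSHR-HEK293 cells; 70 uM RO 20-1724 PDE inhibitor; compound + EC80 TSH (4 nM final); anti-cAMP cryptate antibody/cAMP-d2 in lysis buffer, 30 min RT; HTRF 665/620 nm read.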
For assay [2], the target named is D(1A) dopamine receptor (Homo sapiens) (UniProt P21728). The assay can be described thus: HTS Assay for Allosteric Agonists of the Human D1 Dopamine Receptor: Primary Screen for Agonists (AID 488981). Note: 0% is about no effect. The gist of the method:
(§1)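 Tetracycline-induced HEK293 T-REx cells force-coupled to calcium signalling were incubated overnight at 30 C and dye-loaded at room temperature. Calcium flux over 180 s after compound addition flagged agonists; a further 180 s read after EC20 dopamine flagged potentiators.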

Assay [3] has the same target. The assay can be described thus: HTS Assay for Allosteric Agonists of the Human D1 Dopamine Receptor: Primary Screen for Antagonists (AID 488983).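 Note: calcium flux response to an EC80 dopamine challenge measured with no-wash dye; nearly all actives have a fitted effect of over 65% in size.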 Note: potency is the fitted concentration of half-maximal effect. The gist of the method:
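Tetracycline-induced HEK293 T-REx D1 line, force-coupled to calcium flux, read with no-wash calcium dye. Compound added after 10 s baseline, read 180 s for agonism, then EC80 dopamine added and read a further 180 s.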

Assay [4] is described as follows: Validation screen for small molecules that induce genotoxicity in human embryonic kidney (HEK293T) cells expressing luciferase-tagged ELG1 (AID 493106). Note: 0% is about no effect. The gist of the method:
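HEK293T cells expressing luciferase-tagged ELG1, 2,000 cells/well, exposed to compound 16 hr at 37 °C, 5% CO2. Luciferase read after ONE-Glo, 30 min at room temperature; increased signal indicates genetic stress.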

For assay [5], the target named is ATPase family AAA domain-containing protein 5 (Homo sapiens) (UniProt Q96QE3). Put plainly: Validation screen for small molecules that inhibit ELG1-dependent DNA repair in human embryonic kidney (HEK293T) cells expressing luciferase-tagged ELG1 (AID 493107).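 Note: cells co-treated with the DNA-damaging agent 5-fluorouridine alongside compound; series mostly up to about 46 µM; % is set by controls: 0 for no effect and ±100 for the full control effect; inhibitors lower the ELG1-luciferase luminescence signal; nearly all actives have a fitted effect of over 70% in size.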 The procedure, abridged: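 HEK293T cells expressing luciferase-tagged ELG1, 2,000 per well, treated with 5-fluorouridine plus compound for 16 h at 37 C. ONE-Glo luminescence after 30 min at room temperature reports ELG1 reporter level.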

The target of assay [6] is Thyrotropin-releasing hormone receptor (Homo sapiens) (UniProt P34981). Put plainly: qHTS for Small Molecule Agonists and Allosteric Enhancers of Human TRH Receptor: Validation Screen for Agonists (AID 493127;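 active = calcium activation more than 3 SD above the typical response in the agonist read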; note: 0% is about no effect). Conditions: TRH receptor agonist cell assay; at 2 µM; hits give high values. The procedure, abridged:
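TRHR cells loaded with fluo-8 calcium dye; FDSS kinetic fluorescence (Ex 480/Em 530) read at 1 s/cycle after 23 nL compound addition. Agonist-mode calcium response recorded before the 10 nM TRH (EC20) addition.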
A general note: Quantitative high-throughput screening tests each substance at several concentrations.

Assay [7] deals with Transient receptor potential cation channel subfamily V member 1 (Homo sapiens) (UniProt Q8NER1). Put plainly: HTS Assay for Compounds that Act as Enhancers of the Vanilloid Receptor 1 (AID 488979). Note: 0% is about no effect. The gist of the method:
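TRPV1-expressing cells loaded with Fluo-8 calcium dye; compounds added and calcium influx read kinetically for 3 min (agonist phase), then capsaicin at EC20 added and read 2 min more for enhancement. Fluorescence ex 480/em 520 nm.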

Assay [8] has as its target D(1A) dopamine receptor (Homo sapiens) (UniProt P21728). Put plainly: HTS Assay for Allosteric Agonists of the Human D1 Dopamine Receptor: Primary Screen for Potentiators (AID 488982). Note: 0% is about no effect. The procedure, abridged:
as §1

For assay [9], the target named is ATP-dependent 6-phosphofructokinase (Trypanosoma brucei brucei) (UniProt O15648). Put plainly: qHTS Assay to Find Inhibitors of T. brucei phosphofructokinase: hit validation (AID 492961).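 Note: luminescence reports ADP formed as PFK phosphorylates fructose-6-phosphate with ATP; series mostly up to about 51 µM; % is set by controls: 0 for no effect and ±100 for the full control effect.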 The gist of the method: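 PFK 1.25 nM, F6P 0.5 mM, ATP 0.1 mM, MgCl2 5 mM, 0.1 M TEA pH 8.0, Tween20 0.01%, BSA 0.1%; 45 min RT. ADP-Glo two-step detection, luminescence. qHTS titration; curve fitting with curve-class categorization.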
ATP-dependent 6-phosphofructokinase (Trypanosoma brucei brucei), sequence (O15648 whole entry, looked up): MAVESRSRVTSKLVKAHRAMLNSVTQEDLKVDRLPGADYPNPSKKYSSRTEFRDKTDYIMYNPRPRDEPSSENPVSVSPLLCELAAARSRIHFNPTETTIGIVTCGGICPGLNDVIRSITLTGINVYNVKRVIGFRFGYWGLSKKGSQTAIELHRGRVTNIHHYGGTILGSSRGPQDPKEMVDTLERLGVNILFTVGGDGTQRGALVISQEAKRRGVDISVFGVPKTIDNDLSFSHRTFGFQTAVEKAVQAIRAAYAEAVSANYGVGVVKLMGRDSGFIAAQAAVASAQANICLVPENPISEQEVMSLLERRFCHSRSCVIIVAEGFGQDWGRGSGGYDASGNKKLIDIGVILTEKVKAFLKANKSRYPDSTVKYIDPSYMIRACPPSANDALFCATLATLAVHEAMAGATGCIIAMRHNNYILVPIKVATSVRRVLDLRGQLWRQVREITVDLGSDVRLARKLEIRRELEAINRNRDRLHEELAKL

Thyrotropin-releasing hormone receptor (Homo sapiens), sequence (P34981 whole entry, looked up): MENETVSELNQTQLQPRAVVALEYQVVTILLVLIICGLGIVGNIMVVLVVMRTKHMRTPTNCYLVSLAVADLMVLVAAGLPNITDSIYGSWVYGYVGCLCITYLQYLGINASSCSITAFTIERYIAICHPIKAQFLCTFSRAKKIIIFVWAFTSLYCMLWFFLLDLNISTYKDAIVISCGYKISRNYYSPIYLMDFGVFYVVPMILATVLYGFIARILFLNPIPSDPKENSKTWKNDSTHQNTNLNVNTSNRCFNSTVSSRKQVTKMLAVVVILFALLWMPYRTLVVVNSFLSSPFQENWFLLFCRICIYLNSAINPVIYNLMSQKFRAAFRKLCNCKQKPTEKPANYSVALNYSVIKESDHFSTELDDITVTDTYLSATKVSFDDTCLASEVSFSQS
ATPase family AAA domain-containing protein 5 (Homo sapiens), sequence (Q96QE3 whole entry, looked up, the tested form may be a part): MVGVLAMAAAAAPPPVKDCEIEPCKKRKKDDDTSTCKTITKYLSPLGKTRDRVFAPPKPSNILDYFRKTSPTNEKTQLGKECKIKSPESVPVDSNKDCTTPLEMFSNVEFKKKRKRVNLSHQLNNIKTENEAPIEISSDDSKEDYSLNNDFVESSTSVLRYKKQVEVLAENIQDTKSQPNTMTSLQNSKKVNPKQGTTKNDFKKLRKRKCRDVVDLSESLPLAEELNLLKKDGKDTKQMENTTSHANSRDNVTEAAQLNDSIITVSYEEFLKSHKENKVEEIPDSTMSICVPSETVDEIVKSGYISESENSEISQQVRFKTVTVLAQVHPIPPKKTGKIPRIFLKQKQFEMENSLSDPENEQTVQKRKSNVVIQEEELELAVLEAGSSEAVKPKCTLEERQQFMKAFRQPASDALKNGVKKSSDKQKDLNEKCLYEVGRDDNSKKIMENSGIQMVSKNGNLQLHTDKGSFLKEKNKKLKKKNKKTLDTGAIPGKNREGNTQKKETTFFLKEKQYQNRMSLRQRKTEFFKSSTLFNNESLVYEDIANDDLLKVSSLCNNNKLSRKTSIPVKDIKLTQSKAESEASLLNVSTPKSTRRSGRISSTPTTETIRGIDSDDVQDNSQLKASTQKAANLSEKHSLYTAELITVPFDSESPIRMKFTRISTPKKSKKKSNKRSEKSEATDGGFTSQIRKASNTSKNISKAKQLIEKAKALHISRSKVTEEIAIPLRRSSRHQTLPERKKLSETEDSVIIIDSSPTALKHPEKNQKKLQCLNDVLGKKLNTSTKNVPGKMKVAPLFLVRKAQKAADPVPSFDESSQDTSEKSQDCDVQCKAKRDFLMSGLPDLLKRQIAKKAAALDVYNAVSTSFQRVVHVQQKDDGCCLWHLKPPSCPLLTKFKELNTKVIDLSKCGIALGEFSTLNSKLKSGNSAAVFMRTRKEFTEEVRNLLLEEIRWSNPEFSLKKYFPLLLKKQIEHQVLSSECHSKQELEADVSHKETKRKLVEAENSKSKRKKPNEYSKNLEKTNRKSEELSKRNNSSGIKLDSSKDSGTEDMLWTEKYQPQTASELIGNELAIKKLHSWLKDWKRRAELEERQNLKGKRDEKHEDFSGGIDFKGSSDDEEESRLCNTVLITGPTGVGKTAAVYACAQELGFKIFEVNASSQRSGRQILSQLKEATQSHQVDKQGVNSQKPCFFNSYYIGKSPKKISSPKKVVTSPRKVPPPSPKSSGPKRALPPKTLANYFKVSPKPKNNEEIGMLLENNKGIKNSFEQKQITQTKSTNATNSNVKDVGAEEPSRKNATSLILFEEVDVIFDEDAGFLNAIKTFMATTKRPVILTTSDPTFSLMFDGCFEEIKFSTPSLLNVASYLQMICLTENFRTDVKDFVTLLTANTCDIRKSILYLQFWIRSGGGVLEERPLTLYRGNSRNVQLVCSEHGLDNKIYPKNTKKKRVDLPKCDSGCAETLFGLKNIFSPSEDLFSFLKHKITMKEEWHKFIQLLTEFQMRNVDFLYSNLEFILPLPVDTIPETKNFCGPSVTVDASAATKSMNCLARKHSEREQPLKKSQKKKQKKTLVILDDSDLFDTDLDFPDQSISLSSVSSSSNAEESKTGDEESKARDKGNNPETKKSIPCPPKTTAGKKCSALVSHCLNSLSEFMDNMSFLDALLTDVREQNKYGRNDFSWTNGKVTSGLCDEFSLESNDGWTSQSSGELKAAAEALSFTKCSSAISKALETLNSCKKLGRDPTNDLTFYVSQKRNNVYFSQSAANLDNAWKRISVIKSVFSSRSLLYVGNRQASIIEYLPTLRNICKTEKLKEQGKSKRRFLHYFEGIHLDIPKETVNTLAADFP
D(1A) dopamine receptor (Homo sapiens), sequence (P21728 whole entry, looked up): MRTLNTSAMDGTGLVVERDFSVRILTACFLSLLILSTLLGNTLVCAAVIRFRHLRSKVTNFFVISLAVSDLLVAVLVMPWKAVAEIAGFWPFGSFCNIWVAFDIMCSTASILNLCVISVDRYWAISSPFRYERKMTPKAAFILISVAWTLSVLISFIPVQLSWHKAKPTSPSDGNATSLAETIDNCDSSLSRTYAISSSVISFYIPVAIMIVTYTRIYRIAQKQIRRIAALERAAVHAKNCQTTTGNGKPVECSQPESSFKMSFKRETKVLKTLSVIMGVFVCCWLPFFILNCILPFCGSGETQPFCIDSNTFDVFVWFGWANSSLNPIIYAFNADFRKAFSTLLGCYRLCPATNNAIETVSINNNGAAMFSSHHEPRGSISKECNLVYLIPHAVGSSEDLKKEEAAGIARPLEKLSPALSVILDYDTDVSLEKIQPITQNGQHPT
Transient receptor potential cation channel subfamily V member 1 (Homo sapiens), sequence (Q8NER1 whole entry, looked up): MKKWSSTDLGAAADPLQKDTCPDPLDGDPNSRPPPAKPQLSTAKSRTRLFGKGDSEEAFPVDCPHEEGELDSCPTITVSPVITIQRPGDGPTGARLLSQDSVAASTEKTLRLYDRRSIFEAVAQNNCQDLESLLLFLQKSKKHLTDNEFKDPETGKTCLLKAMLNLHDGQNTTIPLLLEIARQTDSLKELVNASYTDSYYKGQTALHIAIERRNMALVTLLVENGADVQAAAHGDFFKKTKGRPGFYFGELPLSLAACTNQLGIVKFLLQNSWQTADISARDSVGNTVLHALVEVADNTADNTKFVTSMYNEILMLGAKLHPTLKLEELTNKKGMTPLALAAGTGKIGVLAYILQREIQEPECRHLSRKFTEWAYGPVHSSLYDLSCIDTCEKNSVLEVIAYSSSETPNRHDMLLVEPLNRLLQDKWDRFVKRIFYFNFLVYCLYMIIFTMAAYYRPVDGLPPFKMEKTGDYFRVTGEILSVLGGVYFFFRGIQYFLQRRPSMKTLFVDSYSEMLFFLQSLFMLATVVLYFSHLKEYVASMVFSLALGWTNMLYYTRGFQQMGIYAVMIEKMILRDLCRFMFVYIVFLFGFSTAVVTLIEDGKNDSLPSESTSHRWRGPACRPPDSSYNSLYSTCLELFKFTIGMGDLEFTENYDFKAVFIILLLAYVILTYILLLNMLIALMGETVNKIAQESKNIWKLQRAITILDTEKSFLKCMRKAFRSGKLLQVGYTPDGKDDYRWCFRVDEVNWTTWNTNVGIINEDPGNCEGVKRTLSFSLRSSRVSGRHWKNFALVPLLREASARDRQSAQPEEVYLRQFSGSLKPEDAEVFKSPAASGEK
Thyrotropin receptor (Homo sapiens), sequence (P16473 whole entry, looked up): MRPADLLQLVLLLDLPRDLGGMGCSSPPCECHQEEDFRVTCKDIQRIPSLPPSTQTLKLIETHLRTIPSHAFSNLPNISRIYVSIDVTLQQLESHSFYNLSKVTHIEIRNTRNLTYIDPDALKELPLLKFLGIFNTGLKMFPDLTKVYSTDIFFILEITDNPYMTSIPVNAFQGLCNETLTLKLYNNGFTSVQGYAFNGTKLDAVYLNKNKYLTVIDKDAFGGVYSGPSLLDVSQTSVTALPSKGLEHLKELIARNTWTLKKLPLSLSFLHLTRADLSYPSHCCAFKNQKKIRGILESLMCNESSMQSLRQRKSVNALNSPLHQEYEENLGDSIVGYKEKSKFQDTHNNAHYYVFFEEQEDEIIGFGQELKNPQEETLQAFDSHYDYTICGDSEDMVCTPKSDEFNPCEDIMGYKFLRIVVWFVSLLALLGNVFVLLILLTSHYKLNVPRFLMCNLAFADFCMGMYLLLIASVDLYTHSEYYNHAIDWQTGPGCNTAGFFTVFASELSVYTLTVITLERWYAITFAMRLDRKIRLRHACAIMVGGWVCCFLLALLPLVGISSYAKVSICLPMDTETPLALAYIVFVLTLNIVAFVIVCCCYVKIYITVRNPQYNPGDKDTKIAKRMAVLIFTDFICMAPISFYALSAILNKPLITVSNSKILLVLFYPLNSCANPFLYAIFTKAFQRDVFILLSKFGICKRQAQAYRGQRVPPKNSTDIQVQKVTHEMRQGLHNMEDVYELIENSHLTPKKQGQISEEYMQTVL

As for `CC(CN1c2ccccc2Sc2ccccc21)N(C)C` (centres undefined), the molecule was called inactive in assay [1] and in assay [5]. For the same molecule, the Potency result in [2] and in [4] was “inactive” each time. Besides, in assay [3], the Potency was 10 µM (active). In assay [6], the activation was 3.12%.

On to `CC1=C(CC(=O)O)c2cc(F)ccc2/C1=C\c1ccc(S(C)(=O)=O)cc1`, for which the result in assay [7] and in assay [8] was inactive. Also, the Potency result in assay [2], in [3] and in assay [4] was “inactive” throughout. Further, the activation in assay [6] is 0%.

In the case of `C[C@H]1O[C@@H](n2cc(F)c(=O)[nH]c2=O)[C@H](O)[C@@H]1O`, the result in assay [7] and in [1] was inactive. In addition, in assay [9], the Potency result is “inactive”. The activation in assay [6] was 0.688%.

As for `CC(C)NC[C@H](O)c1ccc(O)c(O)c1`, the result in assay [7], in assay [1] and in assay [5] was inactive. Also, the Potency result in assay [2], in assay [3] and in assay [4] was “inactive” in each case. For the same molecule, the activation in assay [6] was -0.125% and 0.875%.

As for `COc1ccc(Cl)cc1C(=O)NCCc1ccc(S(=O)(=O)NC(=O)NC2CCCCC2)cc1`, the outcome in assay [7], in assay [1] and in assay [5] was inactive. Also, the Potency result in assay [2], in assay [3] and in [4] was “inactive” in each case. Also, the activation in assay [6] is 1%.

Take `NC(N)=NCCC[C@H](N)C(=O)O`: the outcome in [7], in assay [1] and in assay [5] was inactive. Moreover, the Potency result in assay [2], in assay [3] and in assay [4] was “inactive” throughout. The activation in assay [6] was -0.438%.

For the molecule `CC(C)(C)c1onc(OCP(=O)(O)O)c1CC(N)C(=O)O` (centres undefined), the result in assay [7], in assay [1], in assay [8] and in assay [5] was inactive. Besides, the Potency entry in assay [2], in [3] and in [4] was “inactive” each time. For the same molecule, the activation in [6] is 1%.

Regarding `C=Cc1c(C)c2cc3[nH]c(cc4nc(cc5nc(cc1[nH]2)C(C)=C5CCC(=O)O)C(CCC(=O)O)=C4C)c(C)c3C=C`, the result in [7], in assay [1] and in assay [5] was inactive. For the same molecule, the Potency entry in [2], in [3], in assay [9] and in assay [4] was “inactive” in each case. Also, the activation in assay [6] was 0.125%.

Regarding `CN(C)CC[C@@H](c1ccc(Cl)cc1)c1ccccn1`, the outcome in assay [7], in assay [1] and in assay [5] was inactive. The Potency result in [2], in [3] and in assay [4] was “inactive” each time. In assay [6], the activation was 1.56%.

As to `CC(C)C(=O)c1c(C(C)C)nn2ccccc12`, the outcome in assay [7] and in assay [5] was inactive. Also, the Potency entry in assay [2], in [3] and in assay [4] was “inactive” in each case. Moreover, the activation in [6] is -4.94%.

As to `CNCC(O)c1ccc(O)c(O)c1` (centres undefined), the result in assay [7], in assay [1] and in assay [5] was inactive. The Potency entry in [4] is “inactive”. Moreover, in [6], the activation is 0.938%.

Regarding `CCN(CC)CCOC(=O)C1(C2CCCCC2)CCCCC1`, the outcome in assay [7], in assay [1] and in [5] was inactive. Also, the Potency entry in [4] is “inactive”. In addition, the activation in assay [6] is -6.69%.

For `CN(C)CCCN1c2ccccc2CCc2ccccc21`, the molecule was classed as inactive in [1] and in [5]. The Potency result in assay [2] and in assay [4] was “inactive” in each case. Also, the activation in [6] is 2.19%.

On to `Nc1cc(=O)[nH]c(N)n1`, for which the outcome in [7], in assay [1] and in [5] was inactive. Moreover, the Potency result in assay [2], in assay [3] and in assay [4] was “inactive” each time. For the same molecule, the activation in assay [6] is 1.31%.

Turning to `CCCn1cnc2c1c(=O)n(CCCCC(C)=O)c(=O)n2C`, the result in [7] and in [1] was inactive. For the same molecule, the Potency entry in assay [2], in assay [3] and in assay [4] was “inactive” throughout. Also, the activation in [6] was 1.25%.

Consider `CN(C)CCOC(C)(c1ccccc1)c1ccccn1` (centres undefined), for which the result in [7], in assay [1] and in [5] was inactive. Besides, the Potency result in assay [2], in assay [3] and in [4] was “inactive” each time.

With `CCCCCCCCCCCCCCCC(=O)NCCO`, the result in [7], in assay [1] and in [5] was inactive. For the same molecule, the Potency entry in assay [2], in assay [3], in [9] and in [4] was “inactive” in each case. In [6], the activation is 1.06%.

On to `CCN(CC)CCNC(=O)c1cc(Cl)c(N)cc1OC`, for which the result in assay [7], in assay [1] and in assay [5] was inactive. Also, the Potency entry in [2] and in [4] was “inactive” in each case. Also, in assay [6], the activation is 1.31%.

`CNCCCC1c2ccccc2C=Cc2ccccc21`: the result in assay [1] and in [5] was inactive. Further, the Potency result in assay [2], in assay [9] and in [4] was “inactive” each time. Also, the Potency in assay [3] was 11.2 µM (active). For the same molecule, in assay [6], the activation was 7.31%.

As for `CC(=O)OCC(=O)[C@@]1(O)CC[C@H]2[C@@H]3CCC4=CC(=O)CC[C@]4(C)[C@H]3C(=O)C[C@@]21C`, the outcome in [7] and in [5] was inactive. The Potency entry in [2], in assay [3] and in assay [4] was “inactive” each time. Also, the activation in [6] is 1.06%.

As for `C[C@]12CC[C@@H]3c4ccc(O)cc4CC[C@H]3[C@@H]1CCC2=O`, the result in assay [7] and in [5] was inactive. The Potency entry in assay [2], in [3] and in assay [4] was “inactive” each time. In addition, the activation in assay [6] was 0.812%.

As to `CC1=C(CC(=O)O)c2cc(F)ccc2/C1=C\c1ccc(S(C)=O)cc1` (centres undefined), the molecule was called inactive in assay [1] and in assay [5]. Besides, the Potency entry in assay [2], in assay [3], in assay [9] and in assay [4] was “inactive” throughout.

As for `CSc1ccc2c(c1)N(CCC1CCCCN1C)c1ccccc1S2` (centres undefined), the outcome in [1] and in assay [5] was inactive. Further, the Potency entry in [2] and in [4] was “inactive” throughout.

Take `Cc1cc(N)c2ccccc2[n+]1CCCCCCCCCC[n+]1c(C)cc(N)c2ccccc21`: the outcome in assay [7] and in assay [1] was inactive. Besides, the Potency result in assay [2], in [9] and in assay [4] was “inactive” each time. For the same molecule, in assay [6], the activation was 0.812%.
